Screening data deposited in PubChem by National Center for Advancing Translational Sciences (NCATS).
HP1b binding inh: HP1-beta chromodomain-methylated histone interaction inhibition; P83916; AlphaScreen HP1-beta / biotin-H3K9me3 peptide binding; Potency, µM (titrated, usually from 114 µM), hits mostly inhibitors; actives 0.56% (n = 390,000); further: nearly all actives have a fitted effect of over 70% in size
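AlphaScreen: HP1-beta (50 nM) preformed 30 min with biotin-H3(1-18)K9me3 peptide (50 nM) in PBS pH 7.4, 0.01% Tween-20. Compound added for 30 min at RT, then streptavidin donor/nickel chelate acceptor beads (10 ug/mL) for 30 min.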
L3MBTL1 block: L3MBTL1 (human) inhibition. Q9Y468. AlphaScreen L3MBTL1–H3K9me1 peptide binding. Potency, µM (highest dose often 57.1 µM), actives largely listed as inhibitors. actives 0.66% (n = 230,000). AID 485360; further: nearly all actives have a fitted effect of over 60% in size
Target sequence (Q9Y468 whole entry, looked up): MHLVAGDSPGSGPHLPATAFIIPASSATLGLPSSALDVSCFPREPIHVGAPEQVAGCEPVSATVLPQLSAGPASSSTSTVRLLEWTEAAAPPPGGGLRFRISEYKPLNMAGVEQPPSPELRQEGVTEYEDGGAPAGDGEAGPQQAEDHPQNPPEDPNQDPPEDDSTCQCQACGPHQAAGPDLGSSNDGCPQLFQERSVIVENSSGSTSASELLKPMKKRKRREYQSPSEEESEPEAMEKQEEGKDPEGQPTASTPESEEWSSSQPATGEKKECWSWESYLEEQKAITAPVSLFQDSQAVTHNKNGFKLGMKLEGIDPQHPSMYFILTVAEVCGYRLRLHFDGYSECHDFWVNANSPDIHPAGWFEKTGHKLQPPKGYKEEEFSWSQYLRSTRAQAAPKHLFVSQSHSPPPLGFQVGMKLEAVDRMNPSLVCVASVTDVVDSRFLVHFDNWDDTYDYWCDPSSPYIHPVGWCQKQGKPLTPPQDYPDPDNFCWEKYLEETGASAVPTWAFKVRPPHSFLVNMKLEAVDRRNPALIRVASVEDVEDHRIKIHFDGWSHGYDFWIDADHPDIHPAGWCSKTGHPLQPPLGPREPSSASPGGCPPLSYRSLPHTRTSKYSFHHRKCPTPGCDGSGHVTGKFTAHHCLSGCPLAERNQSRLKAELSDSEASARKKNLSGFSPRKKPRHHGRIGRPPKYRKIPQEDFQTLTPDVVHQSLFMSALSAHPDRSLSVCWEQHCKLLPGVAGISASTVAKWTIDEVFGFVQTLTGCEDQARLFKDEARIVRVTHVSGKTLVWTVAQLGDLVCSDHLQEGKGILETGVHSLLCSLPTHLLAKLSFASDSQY
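Displacement of a biotinylated histone H3(1-15) peptide monomethylated at Lys9 (75 nM) from L3MBTL1 (50 nM) was measured by AlphaScreen after a 30 min room-temperature compound incubation; cefsulodin titration served as intraplate control.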
G9a inh: G9a (human) methyltransferase inhibition; Potency, µM (doses to about 102 µM), usual class: inhibitors; G9a H3K9 monomethylation, AlphaScreen, 2 h; AID 504332; Q96KQ7; actives 8.8% (n = 350,000); further: nearly all actives have a fitted effect of over 75% in size
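Step 1: enzyme (final 20 nM) with compound, 15 min RT. Step 2: substrate peptide 500 nM and SAM 20 uM, 2 h RT. Step 3: anti-H3K9me1 antibody and AlphaScreen beads, 10 min, then plate read.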
BAZ2B inh: BAZ2B (human) inhibition. AlphaScreen BAZ2B-H3K14Ac peptide displacement. Q9UIF8. actives 4.4% (n = 360,000). Potency, µM (top dose mostly 114 µM), actives largely listed as inhibitors. AID 504333; further: nearly all actives have a fitted effect of over 60% in size
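Multi-concentration screen (max 110 uM) measuring displacement of acetylated histone H3 peptide from BAZ2B by AlphaScreen, using 50 nM protein, 50 nM peptide and 10 ug/mL streptavidin donor plus Ni-chelate acceptor beads.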
JMJD2A Tudor: JMJD2A Tudor domain (human) inhibition; AlphaScreen JMJD2A-Tudor / H3K4me3 peptide binding; O75164; actives 4.4% (n = 390,000); AID 504339; Potency, µM (titrated, usually from 114 µM), hits mostly inhibitors; further: nearly all actives have a fitted effect of over 50% in size
A number is an active result; . = inactive; ? = inconclusive; / = not tested or not shown; ! = repeats disagree; [ ] = dose if it differs, or a comment. An excerpt weighted towards active compounds, which were near 11% of everything screened. The call rests on the fitted dose curve; in most records, active means well fitted inhibition curve with a large enough effect; inconclusive means small, poorly fitted or top-dose-only effect; inactive means no such curve, though single readings can be large or run the other way.

SMILES | HP1b binding inh | L3MBTL1 block | G9a inh | BAZ2B inh | JMJD2A Tudor
Cc1ccc(-c2nnc(N(C)C(=O)C3CCCO3)s2)cn1 (centres undefined) | . | . | 45µM | ? | .
Cc1nc(SCC(=O)N(CC(C)C)C2CCS(=O)(=O)C2)c(C#N)c(C)c1C (centres undefined) | . | . | 50.1µM | . | .
CCc1ccc(NC(=O)c2cc3nc(-c4ccc(C)cc4)cc(C(F)(F)F)n3n2)cc1 | . | / | . | . | .
Cc1ccc(C)c(NC(=O)CSc2cn(CC(=O)N3CCCC3)c3ccccc23)c1 | . | / | . | . | .
O=C(NC1CCCCC1)c1csnn1 | . | / | / | / | .
O=C(COc1ccc(C(=S)N2CCOCC2)cc1Cl)Nc1ccccc1Cl | . | / | 7.1µM | . | .
CCn1c(-c2ccccc2)csc1=Nc1ccc(O)cc1 | ? | ? | 3.5µM | 20µM | 32µM
COc1ccc(CCNC(=O)CCCn2nc(C)c3sc4ccccc4c3c2=O)cc1OC | . | / | ? | ? | .
COc1ccc(S(=O)(=O)N2CCC(N3CCN(Cc4ccccc4)C(=O)C3=O)CC2)cc1 | . | / | . | . | 79µM
CO/N=C/c1ccc(N2CCN(C(=O)c3cccc(C(F)(F)F)c3)CC2)c([N+](=O)[O-])c1 | . | . | ? | ? | ?
CCC(=O)Nc1cc(NC(=O)CSc2ncc(-c3ccc(F)cc3)n2Cc2ccco2)ccc1C | . | . | ? | / | ?
COC(=O)c1ccc(Cl)cc1NC(=O)N1CC=C(c2c[nH]c3ccccc23)CC1 | . | / | . | ? | .
COc1ccc(NCc2nc3ccccc3n2CCOc2ccc(C)cc2)cc1 | 39.8µM | ? | 14.1µM | 10µM | 11.2µM
CCc1ccc(CNCc2c(C(=O)O)c(C)n(Cc3c(F)cccc3Cl)c2C)cc1 | . | / | . | ? | ?
CC(=O)Nc1ccc(N=NN2CCOCC2)cc1 | ? | / | 8.9µM | . | .
O=[N+]([O-])c1ccc(N2CCN(c3ccccc3O)CC2)c(Cl)c1 | ? | . | ? | ? | .
COCCNC(=O)CSc1nnc2[nH]c(=O)cc(C)n12 | . | / | . | . | .
O=C(/C=C/c1cn(CC(O)CN2CCCCCC2)c2ccccc12)c1ccc(Br)cc1 (centres undefined) | . | / | . | ? | ?
CCOC(=O)CNC1CC(=O)N(c2ccc(Br)cc2)C1=O (centres undefined) | . | / | 10µM | . | .
COC(=O)c1n[nH]n(-c2ccccc2)c1=O | . | / | . | . | .
Cc1cc(-c2n[nH]c(=S)n2/N=C/C(Cl)=C/c2ccccc2)n[nH]1 | . | . | 1.6µM | ? | 56µM
O=C(N=Nc1ccc(NOC(=O)c2ccccc2Br)cc1)c1ccccc1O | / | . | 25.1µM | 7.94µM | /
COc1cc2c(cc1OC)CN(CCC(=O)c1ccc(Br)cc1)CC2 | . | . | 14µM | . | ?
Cn1ccc(-c2cc(C(=O)O)c3ccccc3n2)n1 | . | . | 50µM | ? | .
C=CCn1c(SCC(=O)NCCOC)nc2scc(-c3ccco3)c2c1=O | . | . | 45µM | ? | 79µM
OC(CC#CCN1CCCC1)(c1ccccc1)c1ccccc1 | . | . | 28µM | . | .
O=C(N/N=C/C(Br)=C/c1ccccc1)c1ccccc1F | . | / | . | . | .
Cn1c(=S)[nH]c(=O)c2ncc(=O)[nH]c21 | . | . | ? | . | 28.2µM
Cc1ccc2oc(=O)c3cc(C(=O)Nc4ccccc4C(N)=O)sc3c2c1 | . | / | . | . | .
